Assay results: the supplement of paper PMC12645437, “Orthogonal IMiD-Degron Pairs Induce Selective Protein Degradation in Cells” (ACS Chemical Biology, 2025)
Whole data set: some 8,300 sequences, median “log2 fold change of degron read counts, EGFP-low vs EGFP+ sorted cells (limma voom), compound-induced degradation” near -1.1, cut for the highest 2% near 3.2. The sample holds the highest values, similar sequences and a random draw of the others, so the mix is not that of the screen.

T1: CRBN, Q96SW2
T1 chain: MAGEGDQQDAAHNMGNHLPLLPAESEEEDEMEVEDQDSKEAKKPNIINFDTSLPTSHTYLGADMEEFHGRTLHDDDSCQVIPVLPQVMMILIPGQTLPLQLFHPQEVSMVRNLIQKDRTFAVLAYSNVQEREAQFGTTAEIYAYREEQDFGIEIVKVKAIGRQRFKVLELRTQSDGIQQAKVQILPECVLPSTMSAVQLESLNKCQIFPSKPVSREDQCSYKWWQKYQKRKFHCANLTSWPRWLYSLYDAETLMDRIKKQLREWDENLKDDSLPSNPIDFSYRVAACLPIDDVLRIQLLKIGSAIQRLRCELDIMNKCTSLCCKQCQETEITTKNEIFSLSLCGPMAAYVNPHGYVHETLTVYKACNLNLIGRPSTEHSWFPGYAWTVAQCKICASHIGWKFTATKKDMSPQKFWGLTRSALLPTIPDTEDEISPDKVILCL


Biological target: T1, CRBN, Q96SW2
Experiment: log2 fold change of degron read counts, EGFP-low vs EGFP+ sorted cells (limma voom), compound-induced degradation; higher = more compound-induced degradation of the degron-EGFP fusion; degrons are variants of IKZF1/3 zinc finger 2; compound dose not given here
Settings: Jurkat, 18 h
[1] = compound: compound 19 (5-tert-butyl-thalidomide)
[2] = compound: compound 22 (5-morpholino-thalidomide)
[3] = compound: compound 33 (diphenyl IMiD analogue)
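Also: pooled lentiviral library of zinc finger degron-EGFP fusions in mCherry-positive Jurkat cells, FACS-sorted after compound exposure, with degron abundance counted by next-generation sequencing.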

Sequence	log2 fold change of degron read counts [1]	log2 fold change of degron read counts [2]	log2 fold change of degron read counts [3]	log2 fold change of degron read counts (compound: thalidomide)
FECPICGRSFTQKGNLLRHIKL [46F_47E_49P_50I_52G_53R_54S_55F_67L_, Q9UKT9]	-1.57	-1.84	0.414	1.14
FFCSVCGHNFTQKGNLLRHIKL [46F_47F_49S_50V_52G_53H_54N_55F_67L_, Q9UKT9]	-2.16	-2.66	-2.79	-2.23
FCCNQCGRRFTQKGNLLRHIKL [46F_47C_49N_50Q_52G_53R_54R_55F_67L_, Q9UKT9]	-2.5	-2.28	-2.09	-1.82
LRCEICGFNCTQKGNLLRHIKL [46L_47R_49E_50I_52G_53F_54N_55C_67L_, Q9UKT9]	-1.42	-1.56	-0.0516	0.0396
FGCNQCGRIFTQKGNLLRHIKL [46F_47G_49N_50Q_52G_53R_54I_55F_67L_, Q9UKT9]	-1.52	-1.65	-1.94	-1.45
FECNQCGRHFTQKGNLLRHIKL [46F_47E_49N_50Q_52G_53R_54H_55F_67L_, Q9UKT9]	-2.89	-3.21	-3.78	-2.98
FSCNQCGRTFTQKGNLLRHIKL [46F_47S_49N_50Q_52G_53R_54T_55F_67L_, Q9UKT9]	-2.51	-2.59	-2.31	-2.34
FHCEICGRSFTQKGNLLRHIKL [46F_47H_49E_50I_52G_53R_54S_55F_67L_, Q9UKT9]	-1.49	-1.82	-0.909	-2.11
FDCPICGALFTQKGNLLRHIKL [46F_47D_49P_50I_52G_53A_54L_55F_67L_, Q9UKT9]	-0.924	-0.888	1.62	0.905
LFCEICGFTCTQKGNLLRHIKL [46L_47F_49E_50I_52G_53F_54T_55C_67L_, Q9UKT9]	3.64	3.67	2.59	2.56
LHCEICGFTCTQKGNLLRHIKL [46L_47H_49E_50I_52G_53F_54T_55C_67L_, Q9UKT9]	2.89	2.93	2.43	2.43
LNCEICGFTCTQKGNLLRHIKL [46L_47N_49E_50I_52G_53F_54T_55C_67L_, Q9UKT9]	1.73	0.624	-0.0341	0.396
FQCNQCGHNFTQKGNLLRHIKL [46F_47Q_49N_50Q_52G_53H_54N_55F_67L_, Q9UKT9]	-2.53	-2.33	-2.93	-2.77
FTCEQCGAYFTQKGNLLRHIKL [46F_47T_49E_50Q_52G_53A_54Y_55F_67L_, Q9UKT9]	-2.34	-1.73	0.185	-0.424
FECEQCGAPFTQKGNLLRHIKL [46F_47E_49E_50Q_52G_53A_54P_55F_67L_, Q9UKT9]	-1.7	-3.27	-1.9	-1.5
FFCPICGAFFTQKGNLLRHIKL [46F_47F_49P_50I_52G_53A_54F_55F_67L_, Q9UKT9]	2.73	2.52	1.71	0.267
FNCPICGAMFTQKGNLLRHIKL [46F_47N_49P_50I_52G_53A_54M_55F_67L_, Q9UKT9]	1.73	0.564	0.719	0.478
FRCPICGADFTQKGNLLRHIKL [46F_47R_49P_50I_52G_53A_54D_55F_67L_, Q9UKT9]	-0.99	-0.254	1.92	1.51
FNCPICGRPFTQKGNLLRHIKL [46F_47N_49P_50I_52G_53R_54P_55F_67L_, Q9UKT9]	1.49	0.628	0.167	1.01
FSCPICGAPFTQKGNLLRHIKL [46F_47S_49P_50I_52G_53A_54P_55F_67L_, Q9UKT9]	3.29	2.92	2.02	2.62
FFCPICGAPFTQKGNLLRHIKL [46F_47F_49P_50I_52G_53A_54P_55F_67L_, Q9UKT9]	3.92	3.44	2.55	2.09
FKCPICGAPFTQKGNLLRHIKL [46F_47K_49P_50I_52G_53A_54P_55F_67L_, Q9UKT9]	2.55	2.24	-0.00355	2.87
FRCPICGAPFTQKGNLLRHIKL [46F_47R_49P_50I_52G_53A_54P_55F_67L_, Q9UKT9]	3.44	3.76	3.04	3.53
FECPICGAPFTQKGNLLRHIKL [46F_47E_49P_50I_52G_53A_54P_55F_67L_, Q9UKT9]	2.46	0.3	2.23	2.98
FRCPQCGAPFTQKGNLLRHIKL [46F_47R_49P_50Q_52G_53A_54P_55F_67L_, Q9UKT9]	0.857	2.89	2.7	2.5
FFCPICGAMFTQKGNLLRHIKL [46F_47F_49P_50I_52G_53A_54M_55F_67L_, Q9UKT9]	2.56	2.36	1.76	0.179
FNCPICGAPFTQKGNLLRHIKL [46F_47N_49P_50I_52G_53A_54P_55F_67L_, Q9UKT9]	3.48	3.2	1.92	2.43
FYCEICGRMFTQKGNLLRHIKL [46F_47Y_49E_50I_52G_53R_54M_55F_67L_, Q9UKT9]	1.51	1.03	1.08	-0.729
